Among all 410,000 compounds or so, about 6,400 (1.6%) were called active. Entries that show only a call come without a potency. About 20% were inconclusive and are not listed. Calls come from the whole dose curve; as a rule, active = well fitted inhibition curve with a large enough effect; inconclusive = small, poorly fitted or top-dose-only effect; inactive = no such curve, though single readings can be large or run the other way. Only a selection was taken, and actives are over-represented in it overall.
Potency is the fitted concentration of half-maximal effect.

Glucagon-like peptide 1 receptor (Homo sapiens), sequence (P43220 whole entry, looked up): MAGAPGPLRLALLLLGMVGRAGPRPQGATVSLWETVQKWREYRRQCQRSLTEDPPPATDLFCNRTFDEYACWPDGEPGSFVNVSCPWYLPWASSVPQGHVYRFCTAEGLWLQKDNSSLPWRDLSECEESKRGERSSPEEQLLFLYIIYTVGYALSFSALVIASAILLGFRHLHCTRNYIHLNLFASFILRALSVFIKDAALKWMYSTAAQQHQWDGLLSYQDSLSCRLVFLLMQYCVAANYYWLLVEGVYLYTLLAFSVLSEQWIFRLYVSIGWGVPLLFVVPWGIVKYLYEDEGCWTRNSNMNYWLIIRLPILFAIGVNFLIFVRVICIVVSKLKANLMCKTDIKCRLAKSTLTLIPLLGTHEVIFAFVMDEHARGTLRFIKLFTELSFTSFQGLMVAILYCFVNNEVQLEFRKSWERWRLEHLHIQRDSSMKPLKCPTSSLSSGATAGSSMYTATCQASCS

The assay addresses Glucagon-like peptide 1 receptor (Homo sapiens) (UniProt P43220). As to the kind of experiment: qHTS of GLP-1 Receptor Inverse Agonists (Inhibition Mode). Note: nearly all actives have a fitted effect of over 55% in size. The settings on record: HEK293 GLP-1R CRE-luciferase, luminescence, 24 h, GLP-1R form is constitutively active; series mostly up to 38.3 µM. From the text:
The overall goal of this project was to develop a novel assay for discovering small molecule ligands for class B1 G protein-coupled receptors (GPCRs). Very few agonists (or inverse agonists in inhibition mode) with generally weak activity for this entire group of physiologically important receptors are known to date. To establish proof-of-principle that this critical bottleneck can be overcome with a suitable screening approach, our studies focused on the class B1 receptor for glucagon-like peptide-1 (GLP-1R), a potential therapeutic target for diabetes and neurodegenerative disease. The assay was developed using a cell-based functional readout. Toward this goal, stably transfected HEK293 cell clones were established that co-express (i) a cAMP-responsive luciferase reporter gene, and (ii) constitutively active GLP-1R that upon ligand interaction inhibit (inverse agonists) the luciferase activity. In addition, two control cell lines were developed: (i) one that express only the cAMP-responsive reporter gene to enable initial exclusion of GLP-1R independent effects of candidate probes; and (ii) one with the reported gene cloned with another constitutively active orphan receptor GPR119 to enable exclusion of GLP-1R independent inhibitor effects of candidate inverse agonists. To that end, this assay was optimized for 1536-well format and screened against the MLSMR. […] NIH Molecular Libraries Probe Production Network [MLPCN] NIH Chemical Genomics Center [NCGC] Grant: NS064851 PI Name: Martin Beinborn, Tufts Medical Center
Six ul of cell suspension (200 cells/uL in DMEM + 10% Nu serum + 1% pen-strep) is dispensed in a white solid 1536-well plate. The plates are incubated for 12 hours at 37 deg C at 5% CO2 followed by addition of 23 nL compounds. After 24 hr incubation at 37 deg C and 5% CO2, 3 uL of luciferase assay detection reagent is added. A luminescence read is obtained on the PerkinElmer Viewlux after 12 min incubation at room temperature.
A general note: In qHTS, concentration-response curves come from the screen itself.
Consider `CC1=C(C)CC(C(=O)NNC(=O)c2ccccc2O)C(C(=O)O)C1` (centres undefined), for which the Potency result is “inactive”.
Take `COc1ccc(N2CCC(N3CCN(C)C(CCO)C3)CC2)cc1` (centres undefined): the Potency entry was “inactive”.
For `O=C(CN1CCN(c2ccccc2)CC1)Nc1ccc(F)cc1`, the Potency entry was “inactive”.
Consider `CN1CCN(CCNC(=O)Nc2ccc([N+](=O)[O-])cc2)CC1`, for which the Potency result is “inactive”.
Regarding `COc1ccc(N(CC(=O)Nc2ccc(F)c(F)c2)S(=O)(=O)c2c(C)[nH]c(=O)[nH]c2=O)cc1`, the Potency result is “inactive”.
The result for `O=C(Nc1ccc(F)cc1)c1ccc(S(=O)(=O)NCc2cccnc2)cc1` reads “inactive”.
On to `COc1cc(C(=O)N2CCOC23CCN(Cc2ccccc2)CC3)cc(OC)c1OC`, for which the Potency result is “inactive”.
Take `COC(=O)c1ccc(CN2C(=O)C(Cc3ccccc3)ON=C2c2ncccc2C)o1` (centres undefined): the Potency result is “inactive”.
Take `Cc1cccc(C(=O)N2c3nc(-c4ccco4)nn3C3(CCCCC3)[C@@H]3CCCC[C@@H]32)c1`: the Potency is 11.2 µM (active).
For `COCCCNC(=O)c1cccc2c(-c3ccc(O)c(OC)c3)coc12`, the Potency result was “inactive”.
Turning to `O=[N+]([O-])c1ccc(CN2CC(N3CCC(c4ccccc4)CC3)CS2(=O)=O)cc1` (centres undefined), the Potency entry is “inactive”.
The result for `Cc1cccc(N2CC(C(=O)Nc3ccccc3N3CCCC3)CC2=O)c1C` (centres undefined) reads “inactive”.
Turning to `CCC(=O)Nc1ccc(C(=O)N2CCN(C(=O)c3ccco3)CC2)cc1`, the Potency result was “inactive”.
As for `Cc1ccc(C(C)C)cc1OCCN1CCCC1`, the Potency result is “inactive”.
On to `COC(=O)c1ccc2nc(-c3ccc(Cl)cc3)c(Cc3cccc(F)c3)n2c1`, for which the Potency result was “inactive”.
The result for `CCNC(=O)c1cc2c(c(-c3cccc(-c4cncnc4)c3)n1)[C@H](CCO)N(C(C)=O)C2` reads “inactive”; that for `OC[C@@H]1CN(Cc2ccc(F)cc2)C[C@H](n2cnc3c(NC4CCCC4)ncnc32)O1`, “inactive”; that for `O=C1NC[C@H](CCCCN2C[C@H](Cc3ccc(O)cc3)N(CCc3ccccc3)C(=O)C2=O)N(CCc2ccccc2)C1=O`, “inactive”.
For `O=C(c1nnc(-c2ccc(Cl)cc2)o1)C1CCCC1`, the Potency result is “inactive”.
For the compound `Cc1oc2c(F)c(F)c(F)c(F)c2c1S(=O)(=O)Nc1cccc(C(F)(F)F)c1`, the Potency is 3.98 µM (active).
`CC1(C(=O)NCc2ccc3c(c2)OCO3)CCN1C(=O)Cc1cccs1` (centres undefined): the Potency result is “inactive”.
In the case of `CCCCCCN1C[C@@H](O)[C@H](n2cc(COC(=O)c3ccccc3)nn2)C[C@@H]1c1ccc(Cl)cc1` it was “inactive”; in that of `COc1ccc(N2c3ccccc3CN(Cc3ccccc3)[C@@H](C)[C@H]2Cc2ccc(-c3ccccc3)cc2)cc1`, “inactive”.
`C[C@@H]1CN([C@@H](C)CO)C(=O)CCCn2nncc2CO[C@@H]1CN(C)S(=O)(=O)c1ccc(-c2ccccc2)cc1`: the Potency result is “inactive”.
Regarding `COc1ccc(CN2C(=O)C(CC(=O)NCCCCc3ccccc3)CC(C(=O)N3CCOCC3)=C2C)cc1` (centres undefined), the Potency result was “inactive”.
In the case of `COc1ccccc1N1CCC(N2CCN(CC(C)(C)C)C(CCO)C2)CC1` (centres undefined), the Potency result is “inactive”.
As for `O=C(OCC(=O)N1CCCCCC1)c1cccc(Cl)c1Cl`, the Potency result was “inactive”.
As to `COc1cc(C(=O)NC2CCN(Cc3ccccc3)CC2)cc(Cl)c1OC(C)C`, the Potency was 10 µM (active).
Turning to `COc1cc(SC)ccc1C(=O)NCCOc1ccccc1Cl`, the Potency entry is “inactive”.
In the case of `COc1ccc(NC(=O)C2Cc3c(-c4cccc(NC(C)=O)c4)ccnc3O2)cc1OC` (centres undefined), the Potency entry is “inactive”.
Regarding `O=C(O)C1=C(C(=O)O)C2CCC1C2`, the Potency result is “inactive”.
Consider `Cc1cccc(NS(=O)(=O)c2ccc(C)c(C(N)=O)c2)c1`, for which the Potency entry is “inactive”.
`Cc1ccc(C)c(OCC(=O)NNC(=O)C2CCC2)c1`: the Potency result was “inactive”.
On to `C=CC(COCc1ccccc1)N(Cc1ccccc1)S(=O)(=O)c1ccccc1Br` (centres undefined), for which the Potency was 10 µM (active).
Take `COc1ccc(CN2C(=O)C(CC(=O)NCc3cccc4ccccc34)CC(C(=O)N3CCOCC3)=C2C)cc1` (centres undefined): the Potency result was “inactive”.
Turning to `COc1ccc(C(O)c2nc(-c3ccc(OC)nc3)cs2)cc1` (centres undefined), the Potency entry is “inactive”.
For the compound `O=C(Nc1cccc(C(=O)O)c1)/C(=C\c1ccccc1)NC(=O)c1ccc(Br)o1`, the Potency entry was “inactive”.
`N#Cc1nc(N)nc(N(c2ccccc2)c2ccccc2)n1`: the Potency was 12.6 µM (active).
As for `Cc1nc2ccccc2nc1N/N=C/c1ccc(O)cc1O`, the Potency entry is “inactive”.
The result for `CC(=O)C1=CCC(c2ccccc2)N(S(=O)(=O)c2ccc(C)cc2)C1` (centres undefined) reads “inactive”; that for `CCN(CC)CCNC(=O)c1sc2ncn(CC(=O)Nc3ccc(C)c(Cl)c3)c(=O)c2c1C`, 11.2 µM (active); that for `Cc1c(Cl)cccc1NC(=S)NCc1ccc2c(c1)OCO2`, “inactive”.
Turning to `CCC(C)CN1C(=O)CSCC1(C)C(=O)NCc1ccccc1` (centres undefined), the Potency entry was “inactive”.
As for `CNc1cnc(-c2cc(OC)c(OC)c(OC)c2)cn1`, the Potency entry is “inactive”.
The result for `COc1cccc(-c2nc3nc(C)cc(C)n3c2NC2CCCCC2)c1` reads “inactive”; that for `COC(=O)N/N=C/c1cn(CCCOc2ccc(C)cc2)c2ccccc12`, 8.91 µM (active).
For `COc1ccc(CNC(=O)c2ccc(-c3cccnc3)c3ccoc23)cc1OC`, the Potency result is “inactive”.
Take `CC(C)(C)c1nc2ccccc2c(=O)n1N1C(=O)c2ccccc2C1=O`: the Potency is 10 µM (active).
`CCc1nc2ccc(C(=O)NC3CCN(Cc4ccccc4)CC3)cn2c1N(CC)CCOC`: the Potency result is “inactive”.

These data come from PubChem BioAssay AID624417 (National Center for Advancing Translational Sciences (NCATS), 2012).
